# System: glycogen synthase kinase-3 (GSK3A per assay name; protocol says GSK3B)
# Test: compounds binding glycogen synthase kinase-3 – biochemical, small-molecule microarray, 635 nm fluorescence, GSK3A, primary screen (AID 1103); note: the record names both GSK3A and GSK3B
# Conditions: fluorescence 635 nm, higher = more signal
row,Structure (SMILES),composite z-score
1,CCCCC(=C=CC[C@@H](O)c1ccccc1OCCO)CCO,-1.3
2,COc1ccc(C(O)C2C=CC3C(=O)NC(=O)C3N2Nc2ccccn2)c2ccccc12 (stereo not drawn),-0.39
3,COc1cc(CO)cc(I)c1O[C@H]1C=C(C(=O)NCCO)C[C@@H](N(CCN2CCOCC2)C(=O)C2CCOC2)[C@@H]1O (stereo partly drawn),0.437
4,COC(=O)[C@@]1(Cc2ccc(F)cc2)[C@H]2c3cc(C(=O)N(C)C)n(Cc4ccc(S(C)(=O)=O)cc4)c3C[C@H]2CN1C(=O)c1ccccc1,0.0364
5,CC(=O)n1cc(C(O)C2C=CC3C(=O)N(C)C(=O)C3N2Nc2ccccc2)c2ccccc21 (stereo not drawn),0.292
6,O=C1O[C@H](c2ccccc2)[C@H](c2ccccc2)N2[C@H]1[C@@H](C(=O)NC[C@H](O)c1ccccc1)[C@]1(C(=O)Nc3ccccc31)[C@H]2c1ccc(OCCO)cc1,1.23
7,C=C(CCCC)C(=O)CC[C@H](OC(C)=O)c1cccc(OCCO)c1,-0.654
8,COCCOC(=O)N1C(=O)[C@@]2(c3cc(C#CC4=CCCCC4)ccc31)[C@H](C(=O)Nc1nc3ccccc3s1)[C@H]1C(=O)O[C@H](c3ccccc3)[C@H](c3ccccc3)N1[C@@H]2c1ccccc1OCCO,1.29
9,CN1C(=O)C2C=CC(C(O)c3cc(C(F)(F)F)cc(C(F)(F)F)c3)N(N3CCCCC3)C2C1=O (stereo not drawn),-0.0883
10,CN(C)C(=O)[C@@]1(Cc2ccccc2)N=C(c2ccc(OCCCO)cc2)O[C@H]1c1ccccc1N=[N+]=[N-],1.26
11,[N-]=[N+]=NCc1ccccc1[C@@H]1OC(c2ccc(OCCCO)cc2)=N[C@]1(CCS(=O)(=O)c1ccccc1)C(=O)NCc1ccccc1,1.26
12,CCOC(=O)[C@H]1C/C=C/C[C@H](C(=O)OCC)C(=O)O[C@H]2[C@@H](OC)O[C@H](CO)[C@@H](OC(=O)Nc3ccc(C#N)cc3)[C@@H]2OC1=O,-0.0841
13,C#CCN(Cc1ccccc1Br)C(/C=C/c1ccccc1)CO (stereo not drawn),-0.398
14,CC(C)[C@@H](CO)NC(=O)[C@H]1[C@@H](c2ccccc2)N(c2ccccc2)O[C@@H]1C,-0.418
15,[N-]=[N+]=Nc1ccccc1C[C@]1(C(=O)NCC(O)CO)N=C(c2ccc(OCCCO)cc2)O[C@H]1c1ccccc1N=[N+]=[N-] (stereo partly drawn),-0.517
16,C=CC[C@]1(C(=O)NCCCOC)N=C(c2ccc(OCCCO)cc2)O[C@H]1c1ccccc1N=[N+]=[N-],0.746
17,C=CCOC(=O)[C@H]1[C@@H]2C(=O)O[C@@H](c3ccccc3)[C@@H](c3ccccc3)N2[C@@H](c2ccc(OCCOC(=O)[C@H]3C[C@H]4C(=O)N5CCC[C@H]5C(=O)N4[C@H]3c3ccc(O)cc3)cc2)[C@]12C(=O)Nc1ccccc12,1.36
18,CN(C)CCCCCCNC(=O)[C@@H]1C[C@@H]2C(=O)N[C@@H](CCCCN)C(=O)N2[C@@H]1c1cccc(OCCO)c1,1.47
19,COCCOC(=O)N1C(=O)[C@@]2(c3cc(C#Cc4ccc(OC)cc4)ccc31)[C@H](C(N)=O)[C@H]1C(=O)O[C@H](c3ccccc3)[C@H](c3ccccc3)N1[C@@H]2c1ccccc1OCCO,1.21
20,CCOC(=O)[C@H]1C/C=C/C[C@H](C(=O)OCC)C(=O)O[C@H]2[C@@H](OC)O[C@H](CO)[C@@H](OC(=O)Nc3cccc(F)c3)[C@@H]2OC1=O,0.327
21,CN1C(=O)C2C=CC(C(O)C3CC=CCC3)N(NC(=O)OC(C)(C)C)C2C1=O (stereo not drawn),1.12
22,COc1ccc(CCNC(=O)[C@@]2(Sc3ccc(C)cc3)CC(=O)N(C3CCCCC3)[C@@H]2c2ccc(CO)cc2I)cc1,0.974
23,COc1ccc(CCNC(=O)[C@@H]2c3ccccc3C(=O)N(C3Cc4ccccc4C3)[C@H]2c2ccc(CO)cc2)cc1,0.316
24,CO[C@H]1O[C@H](CO)[C@@H](OC(=O)Nc2ccc(Br)cc2)[C@H](OC(=O)c2cc3ccccc3[nH]2)[C@H]1OC(=O)c1cc2ccccc2[nH]1,1.28
25,C=CCOC(=O)[C@H]1[C@@H]2C(=O)O[C@@H](c3ccccc3)[C@@H](c3ccccc3)N2[C@@H](c2ccc(OCCOC(=O)[C@H]3C[C@H]4C(=O)N[C@@H](CC(C)C)C(=O)N4[C@H]3c3ccc(O)cc3)cc2)[C@]12C(=O)Nc1ccc(I)cc12,1.3
26,O=C(NCC(F)(F)F)[C@@H]1c2ccccc2C(=O)N(C2CCCCC2)[C@H]1c1ccc(CO)cc1,-0.0294
27,CCCC=C(CCC)[C@@H](NC(=O)Oc1ccc(F)cc1)c1ccc(C(=O)OC)cc1,-0.102
28,COC(=O)c1c(CC[C@@H](CO)NC(=O)N2CCC[C@H]2Cn2cc(-c3ccccn3)nn2)oc(C(C)=O)c1C(=O)OC,0.209

# From PubChem BioAssay
